Data reported in the supplement of paper PMC8975748.
Counter-ions that a name gives are not always drawn.

tested on: Saccharomyces cerevisiae BY4741 SeMeCo community; experiment: z-score of subpopulation abundance vs DMSO median, subpopulation auxotrophic for LUM; higher = larger share of this subpopulation than in DMSO controls; conditions: 10 µM; 24 h; SM minimal medium; subpopulation (auxotrophy): LUM
Experimental: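 Fluorescent four-plasmid SeMeCo (self-establishing metabolically cooperating S. cerevisiae BY4741 community; plasmids pH-mRuby2, pL-mWasabi, pU-eCFP, pM-TagRFP657) was grown 24 h in minimal SM medium with each Selleck FDA-approved drug at 10 µM in 384-well plates. Cells were fixed and imaged by high-content confocal microscopy. For each auxotrophic subpopulation (and the prototroph), a z-score gives the deviation from the DMSO vehicle-control population median.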

Compared with `CN1CCCN=C1/C=C/c1cccs1` [Pyrantel Pamoate], `Cc1cccc(C)c1NC(=O)C1CCCCN1C` (stereo not given) [Mepivacaine] is higher in “z-score of subpopulation abundance” value: -0.44 for the first, 0.08 for the second.

First: CC(=O)C1C(=O)C=C(C)OC1=O (stereo not given) [Sodium dehydroacetate]
Second: CC(=O)NS(=O)(=O)c1ccc(N)cc1 [Sulfacetamide Sodium]
The “z-score of subpopulation abundance” value of the first is higher: 1.14 for the first, 0.63 for the second.

First: CCCCCCCCCCCC(=O)O [Lauric Acid]
Second: CCc1cccc2c3c([nH]c12)C(CC)(CC(=O)O)OCC3 (stereo not given) [Etodolac]
The “z-score of subpopulation abundance” value of the first is higher: -0.68 for the first, -0.9 for the second.

Compared with `CO/N=C(\C(=O)N[C@@H]1C(=O)N2C(C(=O)O)=C(CSC(=O)c3ccco3)CS[C@H]12)c1csc(N)n1` [Ceftiofur HCl], `CC/C=C(\C(=O)N[C@@H]1C(=O)N2C(C(=O)OCOC(=O)C(C)(C)C)=C(COC(N)=O)CS[C@H]12)c1csc(N)n1` [Cefcapene Pivoxil Hydrochloride] is higher in “z-score of subpopulation abundance” value: -0.05 for the first, 0.63 for the second.

Going from `CO[C@H]1C[C@@H]2CC[C@@H](C)[C@@](O)(O2)C(=O)C(=O)N2CCCC[C@H]2C(=O)O[C@H]([C@H](C)C[C@@H]2CC[C@@H](O)[C@H](OC)C2)CC(=O)[C@H](C)/C=C(\C)[C@@H](O)[C@@H](OC)C(=O)[C@H](C)C[C@H](C)/C=C/C=C/C=C/1C` [Rapamycin (Sirolimus)] to `COc1cccc2c1C(=O)c1c(O)c3c(c(O)c1C2=O)C[C@@](O)(C(=O)CO)C[C@@H]3O[C@H]1C[C@H](N)[C@@H](O)[C@H](C)O1` [Epirubicin HCl], the “z-score of subpopulation abundance” value falls from 11.9 to 2.67.

Going from `C[N+]1(C)[C@@H]2C[C@@H](OC(=O)C(O)(c3cccs3)c3cccs3)C[C@H]1[C@@H]1O[C@@H]12` [Tiotropium Bromide hydrate] to `COc1ccc2cc(C(=O)O)ccc2c1` [6-Methoxy-2-naphthoic acid], the “z-score of subpopulation abundance” value falls from -0.67 to -0.89.

Going from `COC(=O)Nc1nc2cc(Sc3ccccc3)ccc2[nH]1` [Fenbendazole] to `CCOc1ccc2ccccc2c1C(=O)N[C@@H]1C(=O)N2[C@@H]1SC(C)(C)[C@@H]2C(=O)O` [Nafcillin Sodium], the “z-score of subpopulation abundance” value falls from 0.53 to 0.08.

Compared with `O=C(O)c1cc(/N=N/c2ccc(O)c(C(=O)O)c2)ccc1O` [Olsalazine Sodium], `COC(=O)C1=C(C)NC(C)=C(C(=O)OCCN2CCN(C(c3ccccc3)c3ccccc3)CC2)C1c1cccc([N+](=O)[O-])c1` (stereo not given) [Manidipine 2HCl] is higher in “z-score of subpopulation abundance” value: -0.7 for the first, 0.89 for the second.

Going from `COc1ccc(CN2CCN(C(c3ccc(F)cc3)c3ccc(F)cc3)CC2)c(OC)c1OC` [Lomerizine 2HCl] to `O=c1ccc2ccc(OCCCCN3CCN(c4cccc5sccc45)CC3)cc2[nH]1` [Brexpiprazole], the “z-score of subpopulation abundance” value rises from -0.31 to 1.05.

Compared with `Nc1ccc(S(=O)(=O)Nc2nccs2)cc1` [Sulfathiazole], `COc1ccc(NS(=O)(=O)c2ccc(N)cc2)nn1` [Sulfamethoxypyridazine] is lower in “z-score of subpopulation abundance” value: 0.11 for the first, -0.72 for the second.

First: CCN(CC)CCOc1ccc(C(=C(Cl)c2ccccc2)c2ccccc2)cc1 [Clomifene citrate]
Second: c1ccc(-c2ccc(C(c3ccccc3)n3ccnc3)cc2)cc1 (stereo not given) [Bifonazole]
The “z-score of subpopulation abundance” value of the first is higher: 1.75 for the first, 0.94 for the second.

Going from `C[C@]12CC[C@@H]3c4ccc(O)cc4CC[C@H]3[C@@H]1CC[C@@H]2O` [Estradiol] to `C=C[C@H]1CN2CC[C@H]1C[C@H]2[C@H](O)c1ccnc2ccc(OC)cc12` [Quinine HCl Dihydrate], the “z-score of subpopulation abundance” value rises from 0.18 to 0.52.

Going from `CC[C@H](C)C(=O)O[C@H]1CCC=C2C=C[C@H](C)[C@H](CC[C@@H]3C[C@@H](O)CC(=O)O3)[C@H]21` [Mevastatin] to `COC(=O)C1=C(C)NC(C)=C(C(=O)OCC(C)C)C1c1ccccc1[N+](=O)[O-]` (stereo not given) [Nisoldipine], the “z-score of subpopulation abundance” value rises from -0.11 to 0.88.

First: Clc1ccc(CCC(Cn2ccnc2)Sc2c(Cl)cccc2Cl)cc1 (stereo not given) [Butoconazole nitrate]
Second: CN(C)CCc1c[nH]c2ccc(Cn3cncn3)cc12 [Rizatriptan Benzoate]
The “z-score of subpopulation abundance” value of the first is higher: 0.2 for the first, -0.44 for the second.

First: O=S1(=O)CCN(CN2CCS(=O)(=O)NC2)CN1 [Taurolidine]
Second: O=C(NCCN1CCOCC1)c1ccc(Cl)cc1
The “z-score of subpopulation abundance” value of the first is lower: -0.43 for the first, 0.42 for the second.

Compared with `OC(c1cc(C(F)(F)F)nc2c(C(F)(F)F)cccc12)C1CCCCN1` (stereo not given) [Mefloquine HCl], `Cc1nccn1CC1CCc2c(c3ccccc3n2C)C1=O` (stereo not given) [Ondansetron Hydrochloride Dihydrate] is lower in “z-score of subpopulation abundance” value: 0.86 for the first, -0.16 for the second.

First: CN[C@@H]1[C@H](O[C@H]2[C@H](O[C@H]3[C@H](O)[C@@H](O)[C@H](N=C(N)N)[C@@H](O)[C@@H]3N=C(N)N)O[C@@H](C)[C@]2(O)C=O)O[C@@H](CO)[C@H](O)[C@H]1O [Streptomycin sulfate]
Second: COc1cc(O)c(C(=O)Nc2nc(C(=O)NCCN(C(C)C)C(C)C)cs2)cc1OC [Acotiamide hydrochloride]
The “z-score of subpopulation abundance” value of the first is higher: -0.33 for the first, -0.38 for the second.

Going from `Nc1nc(N)c2nc(-c3ccccc3)c(N)nc2n1` [Triamterene] to `CN1CCC(=C2c3ccccc3C=Cc3ccccc32)CC1` [Cyproheptadine hydrochloride], the “z-score of subpopulation abundance” value rises from -4.47 to -0.73.

First: Cc1nnc(SCC2=C(C(=O)O)N3C(=O)[C@@H](NC(=O)Cn4cc(Cl)c(=O)c(Cl)c4)[C@H]3SC2)s1 [Cefazedone]
Second: C[C@]1(COc2ccc(N3CCC(Oc4ccc(OC(F)(F)F)cc4)CC3)cc2)Cn2cc([N+](=O)[O-])nc2O1 [Delamanid]
The “z-score of subpopulation abundance” value of the first is lower: -1.02 for the first, 0.42 for the second.

First: COc1ncnc(NS(=O)(=O)c2ccc(N)cc2)c1OC [Sulfadoxine]
Second: COc1cc(NC(C)CCCN)c2ncccc2c1 (stereo not given) [Primaquine Diphosphate]
The “z-score of subpopulation abundance” value of the first is higher: -0.34 for the first, -0.75 for the second.
